Data published in PubChem BioAssay AID1159580 (chemical genetic matrix, 2015).
Where “and” joins values, the source holds several entries; their conditions need not be identical. Equal values may be shown once. Hit rate of the full screen: of about 5,500 compounds, about 2,000 (36%) were called active. Another 18% or so got no clear call; they are omitted. Cut-off read from the data, not from the text of the source: active = normalized growth mostly below about 0.91 (no sharp cut-off); inconclusive = no clear call, values can overlap the other calls; inactive = mostly above about 0.92. The list shows a part of the results.

Experiment: chemical genetic growth profiling, strain panel (AID 1159580);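 note: tested at 20 µM; growth read once vehicle control cultures reached saturation at 30 °C; 1 = growth at the plate median or of vehicle wells; lower values mean less growth of the strain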
Settings: S. cerevisiae deletion strains, growth OD

Measured: normalized growth

C/C=C(/C)C(=O)O[C@@H]1[C@H](OC(C)=O)[C@@]2(CO)C(CC1(C)C)C1=CCC3[C@@]4(C)CC[C@H](O[C@@H]5O[C@H](C(=O)O)[C@@H](O[C@@H]6O[C@H](CO)[C@@H](O)[C@H](O)[C@H]6O)[C@H](O)[C@H]5O[C@@H]5O[C@H](CO)[C@@H](O)[C@H](O)[C@H]5O)[C@](C)(CO)C4CC[C@@]3(C)[C@]1(C)C[C@H]2O (some centres not stated)
inactive: locus YAL021C, strain ccr4, active compounds read low 1.01 | locus YAL026C, strain drs2, active compounds read low 0.983 | locus YAL030W, strain snc1, active compounds read low 0.987 | locus YBL061C, strain skt5, active compounds read low 0.983 | locus YBR009C, strain hhf1, active compounds read low 0.938 | locus YBR021W, strain FUR4, active compounds read low 0.989 | locus YBR023C, strain chs3, active compounds read low 0.992 | locus YBR171W, strain sec66, active compounds read low 0.996 | locus YBR229C, strain ROT2, active compounds read low 1.01 | locus YBR231C, strain swc5, active compounds read low 0.979 | locus YBR279W, strain paf1, active compounds read low 0.989 | locus YCL011C, strain gbp2, active compounds read low 0.986 | locus YCL016C, strain dcc1, active compounds read low 0.994 | locus YCL029C, strain bik1, active compounds read low 1.03 | locus YCL061C, strain MRC1, active compounds read low 0.981 | locus YCL069W, strain vba3, active compounds read low 0.987 | locus YCR088W, strain abp1, active compounds read low 0.989 | locus YDL005C, strain med2, active compounds read low 0.982 | locus YDL035C, strain GPR1, active compounds read low 1.02 | locus YDL040C, strain nat1, active compounds read low 0.973 | locus YDL074C, strain BRE1, active compounds read low 0.999 | locus YDL101C, strain DUN1, active compounds read low 1.02 | locus YDL185W, strain tfp1, active compounds read low 1.02 | locus YDL192W, strain arf1, active compounds read low 1.02 | locus YDR001C, strain nth1, active compounds read low 0.981 | locus YDR069C, strain doa4, active compounds read low 0.982 | locus YDR101C, strain arx1, active compounds read low 1.01 | locus YDR137W, strain rgp1, active compounds read low 0.975 | locus YDR159W, strain sac3, active compounds read low 0.96 | locus YDR162C, strain NBP2, active compounds read low 1.02 | locus YDR195W, strain ref2 0.929 | locus YDR297W, strain sur2, active compounds read low 0.993 | locus YDR318W, strain mcm21, active compounds read low 1.03 | locus YDR334W, strain swr1, active compounds read low 0.985 | locus YDR335W, strain msn5, active compounds read low 0.989 | locus YDR388W, active compounds read low 1.02 | locus YDR392W, strain spt3, active compounds read low 0.874 | locus YDR502C, strain sam2, active compounds read low 1.02 | locus YEL003W, strain gim4, active compounds read low 0.992 | locus YEL037C, strain rad23, active compounds read low 0.991 | locus YEL061C, strain CIN8 (second series), active compounds read low 0.987 | locus YEL061C, strain CIN8, active compounds read low 1.01 | locus YER015W, strain faa2, active compounds read low 0.983 | locus YER016W, strain bim1, active compounds read low 0.991 | locus YER110C, active compounds read low 1.03 | locus YER111C, strain swi4, active compounds read low 0.968 | locus YER155C, strain BEM2 (second series), active compounds read low 0.997 | locus YER155C, strain BEM2, active compounds read low 0.999 | locus YER167W, strain BCK2, active compounds read low 1.01 | locus YFR010W, strain ubp6, active compounds read low 0.991 | locus YGL078C, strain dbp3, active compounds read low 1.02 | locus YGL086W, strain mad1, active compounds read low 1.03 | locus YGL167C, strain pmr1, active compounds read low 0.987 | locus YGL173C, strain kem1, active compounds read low 0.966 | locus YGL227W, strain vid30, active compounds read low 0.982 | locus YGL240W, strain doc1, active compounds read low 0.97 | locus YGL248W, strain PDE1, active compounds read low 1.01 | locus YGL253W, strain hxk2, active compounds read low 0.974 | locus YGR135W, strain pre9, active compounds read low 1.01 | locus YGR252W, strain gcn5, active compounds read low 0.965 | locus YHR013C, strain ard1, active compounds read low 0.965 | locus YHR027C, strain rpn1, active compounds read low 0.992 | locus YHR030C, strain SLT2, active compounds read low 1.01 and 0.987 | locus YHR079C, strain IRE1 (second series), active compounds read low 1.03 | locus YHR079C, strain IRE1, active compounds read low 0.972 | locus YHR094C, strain hxt1, active compounds read low 1.03 | locus YHR129C, strain ARP1, active compounds read low 1.01 | locus YHR142W, strain chs7, active compounds read low 1.01 | locus YHR200W, strain rpn10, active compounds read low 1.01 | locus YIL066C, strain RNR3, active compounds read low 1.01 | locus YIL073C, strain SPO22, active compounds read low 1.15 | locus YIL125W, strain kgd1, active compounds read low 1.02 | locus YIR030C, strain dcg1, active compounds read low 1.03 | locus YJL092W, strain hpr5, active compounds read low 0.989 | locus YJL095W, strain BCK1 (second series), active compounds read low 0.992 | locus YJL095W, strain BCK1, active compounds read low 1.02 and 0.969 | locus YJL115W, strain asf1, active compounds read low 0.989 | locus YJL129C, strain trk1, active compounds read low 0.984 | locus YJL134W, strain LCB3, active compounds read low 1 | locus YJL154C, strain vps35, active compounds read low 0.987 | locus YJL164C, strain tpk1, active compounds read low 1.01 | locus YJL166W, strain qcr8, active compounds read low 1 | locus YJL168C, strain set2, active compounds read low 1.01 | locus YJL187C, strain SWE1 (second series), active compounds read low 1.02 | locus YJL187C, strain SWE1, active compounds read low 0.996 | locus YJR043C, strain POL32, active compounds read low 0.99 | locus YJR066W, strain TOR1, active compounds read low 1.01
